Measurements as given in PubChem BioAssay (EPA / NIEHS).
Records with an inconclusive call do not appear. Calls of active or inactive are those of the source. The calls were made as follows, unless noted: active = hit-call score of the fitted dose curve at least 0.9, where 1 is the maximum; inactive = score below 0.9.

Legend:
[1] = ATG_NFI_CIS: Attagene CIS-FACTORIAL HepG2 Assay for human Nuclear Factor I (NFI) (AID 2282989); conditions: HepG2 cis-regulatory reporter, NFI response element transcription; actives raise or lower the signal
How it was run: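 Transient MRTU transfection of HepG2 → 24 h chemical dosing → total RNA, oligo(dT) RT → PCR, 6-FAM primer extension, HpaI cut → capillary electrophoresis. Endpoint fitted bidirectionally relative to DMSO.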

[2] = molecular target: Myc proto-oncogene protein (Homo sapiens) (UniProt P01106); test: ATG_Myc_CIS: Attagene CIS-FACTORIAL HepG2 Assay for human Myelocytomatosis (Myc) Proto-Oncogene Transcription Factor (AID 2282990); conditions: HepG2, Attagene cis-reporter transcription factor activity; actives raise or lower the signal
Myc proto-oncogene protein (Homo sapiens), sequence (P01106 whole entry, looked up, the tested form may be a part): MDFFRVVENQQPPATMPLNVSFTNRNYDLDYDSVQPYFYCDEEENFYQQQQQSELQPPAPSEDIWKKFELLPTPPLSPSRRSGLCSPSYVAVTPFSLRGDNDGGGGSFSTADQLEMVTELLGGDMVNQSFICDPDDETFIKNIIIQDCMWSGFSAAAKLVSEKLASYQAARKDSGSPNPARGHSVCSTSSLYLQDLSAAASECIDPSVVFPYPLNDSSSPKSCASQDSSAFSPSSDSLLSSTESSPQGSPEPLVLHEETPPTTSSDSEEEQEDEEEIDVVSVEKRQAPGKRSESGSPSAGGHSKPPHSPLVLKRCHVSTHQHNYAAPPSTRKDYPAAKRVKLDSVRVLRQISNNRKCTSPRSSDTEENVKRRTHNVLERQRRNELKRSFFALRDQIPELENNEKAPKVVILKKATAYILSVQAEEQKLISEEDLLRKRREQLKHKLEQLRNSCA
How it was run: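 Fluorescence intensity of reporter-specific cDNA fragments, separated by capillary electrophoresis, gives the signal. Transfected HepG2 cells carrying cis-promoter reporter constructs are incubated with compound for 24 h; DMSO serves as baseline.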

[3] = ATG_NF_kB_CIS: Attagene CIS-FACTORIAL HepG2 Assay for human Nuclear Factor Kappa B (NF-kB) (AID 2282991); conditions: HepG2 Attagene cis-factorial NF-kB reporter mRNA; actives raise or lower the signal
How it was run: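 Measures mRNA induction of an NF-kB-responsive cis-element reporter in HepG2 cells transfected with multiple reporter units, sampled 24 h post-dosing; quantified by fluorescence after RT-PCR and capillary electrophoresis, fitted for activation or inhibition against DMSO.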

[4] = ATG_NRF2_ARE_CIS: Attagene CIS-FACTORIAL HepG2 Assay for human Nuclear Factor Erythroid 2 Related Factor 2 (NFR2) response to Antioxidant Response Elements (ARE) (AID 2282992); conditions: HepG2 Attagene ARE/NRF2 reporter, transcription factor activity; actives raise or lower the signal;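 as to AC50: reporter mRNA level measured by RT-PCR and capillary electrophoresis fluorescence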
How it was run: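 Fluorescence intensity of reporter-specific cDNA fragments, separated by capillary electrophoresis, reflects mRNA induction in transfected HepG2 cells at 24 h. Activity is fitted bidirectionally, DMSO serving as baseline.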

[5] = ATG_Oct_MLP_CIS: Attagene CIS-FACTORIAL HepG2 Assay for human Octamer-Binding Transcription Factor (Oct) (AID 2282993); conditions: HepG2 Attagene cis-factorial Oct reporter, mRNA; actives raise or lower the signal
How it was run: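 Transient MRTU transfection of HepG2 → 24 h compound treatment → RNA isolation, reverse transcription, PCR → 6-FAM primer extension, HpaI digest → capillary electrophoresis. Activity fitted both directions against DMSO.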

[6] = molecular target: Cellular tumor antigen p53 (Homo sapiens) (UniProt P04637); test: ATG_p53_CIS: Attagene CIS-FACTORIAL HepG2 Assay for human p53 Transcription Factor (AID 2282994); conditions: HepG2 p53 cis-element reporter, Attagene mRNA; actives raise or lower the signal
Cellular tumor antigen p53 (Homo sapiens), sequence (P04637 whole entry, looked up): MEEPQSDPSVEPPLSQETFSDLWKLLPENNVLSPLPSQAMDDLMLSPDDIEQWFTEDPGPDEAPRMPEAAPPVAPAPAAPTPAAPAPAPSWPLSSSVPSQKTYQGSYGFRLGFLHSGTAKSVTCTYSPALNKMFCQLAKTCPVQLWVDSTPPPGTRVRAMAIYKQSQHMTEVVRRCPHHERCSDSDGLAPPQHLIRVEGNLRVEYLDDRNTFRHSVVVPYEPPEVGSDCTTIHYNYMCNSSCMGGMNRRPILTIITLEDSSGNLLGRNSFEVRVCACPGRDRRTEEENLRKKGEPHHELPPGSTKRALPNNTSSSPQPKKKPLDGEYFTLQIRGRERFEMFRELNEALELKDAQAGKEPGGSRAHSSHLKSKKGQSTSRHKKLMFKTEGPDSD
How it was run: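 Transiently transfected HepG2 (multiple cis reporter transcription units); exposure 24 h; reporter RNA via RT-PCR, 6-FAM extension, 2 h HpaI digest at 37 C, CE detection; DMSO baseline.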

[7] = BSK_3C_TissueFactor: BioMAP Diversity Plus: 3C Assay for Tissue Factor Biomarker Activity (AID 2282997); conditions: BioMAP 3C HUVEC, tissue factor biomarker readout; actives raise or lower the signal
How it was run: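 Cells used were primary human umbilical vein endothelial cells. They were dosed with chemical, and after 24 h Tissue Factor was quantified by ELISA. Curves were fitted bidirectionally with DMSO as baseline.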

[8] = BSK_3C_uPAR: BioMAP Diversity Plus: 3C Assay for Urokinase-type plasminogen activator receptor (uPAR) Biomarker Activity (AID 2282998); conditions: BioMAP 3C HUVEC, uPAR biomarker ELISA; actives raise or lower the signal
How it was run: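 ELISA readout of uPAR on human vascular endothelium (umbilical vein primary cells), taken 24 h after chemical dosing. Increases and decreases are both fitted relative to DMSO vehicle.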

[9] = BSK_3C_VCAM1: BioMAP Diversity Plus: 3C Assay for Vascular cell adhesion molecule 1 (VCAM1) Biomarker Activity (AID 2282999); conditions: BioMAP 3C HUVEC, VCAM1 ELISA, cytokine-stimulated; actives raise or lower the signal
How it was run: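 HUVEC primary cells, 24 h compound exposure; VCAM-1 by ELISA; gain/loss of signal fitted bidirectionally vs DMSO baseline.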

[10] = read-out: Intercellular Adhesion Molecule 1 (ICAM1), ICAM1 (gene 3383); test: BSK_3C_ICAM1: BioMAP Diversity Plus: 3C Assay for Intercellular Adhesion Molecule 1 (ICAM1) Biomarker Activity (AID 2283003); conditions: primary human endothelial cells (HUVEC); actives raise or lower the signal
How it was run: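 ELISA read-out of ICAM-1; HUVEC (primary human), 3C system, 24 h post-dosing; bidirectional fit vs DMSO baseline.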

[11] = BSK_3C_Proliferation: Cell Proliferation Assessment in the BioMAP Diversity Plus: 3C Assay (AID 2283006); conditions: primary human endothelial cells (HUVEC);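 as to AC50: potency may reflect either rise or fall in cell number versus DMSO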
How it was run: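 HUVEC, sub-confluent; 48 h chemical exposure; 10% TCA fix, 0.1% SRB stain, A560 total protein. Gain or loss of signal fitted both directions vs DMSO control.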

[12] = molecular target: Peroxisome proliferator-activated receptor gamma (Homo sapiens) (UniProt P37231); test: ATG_PPARg_TRANS: Attagene TRANS-FACTORIAL HepG2 Assay for human Peroxisome Proliferator-activated Receptor-gamma (PPARg) (AID 2283007; active = hit-call score of the fitted dose curve at least 0.9, where 1 is the maximum)
Peroxisome proliferator-activated receptor gamma (Homo sapiens), sequence (P37231 whole entry, looked up, the tested form may be a part): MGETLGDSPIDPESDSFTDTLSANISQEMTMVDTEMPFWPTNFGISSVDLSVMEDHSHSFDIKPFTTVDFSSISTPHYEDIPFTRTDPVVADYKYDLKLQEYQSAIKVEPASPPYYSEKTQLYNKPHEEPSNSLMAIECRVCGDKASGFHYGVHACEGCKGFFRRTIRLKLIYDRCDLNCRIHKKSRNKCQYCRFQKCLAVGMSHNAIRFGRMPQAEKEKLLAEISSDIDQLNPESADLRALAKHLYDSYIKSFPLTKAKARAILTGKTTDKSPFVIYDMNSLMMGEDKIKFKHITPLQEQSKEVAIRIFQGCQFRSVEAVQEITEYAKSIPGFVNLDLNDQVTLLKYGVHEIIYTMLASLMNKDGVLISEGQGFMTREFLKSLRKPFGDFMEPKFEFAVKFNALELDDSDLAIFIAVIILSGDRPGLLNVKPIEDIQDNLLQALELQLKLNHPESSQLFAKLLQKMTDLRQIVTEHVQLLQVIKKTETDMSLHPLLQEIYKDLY
How it was run: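 Gain-of-signal endpoint relative to DMSO, derived from reporter mRNA levels quantified by RT-PCR and capillary electrophoresis. Cells were HepG2 transiently expressing a chimeric NR-Gal4 construct with GAL4-UAS reporters, exposed to chemicals for 24 h.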

[13] = molecular target: Nuclear receptor subfamily 1 group I member 2 (Homo sapiens) (UniProt O75469); test: ATG_PXR_TRANS: Attagene TRANS-FACTORIAL HepG2 Assay for human Pregnane X Receptor (PXR) (AID 2283008; active = hit-call score of the fitted dose curve at least 0.9, where 1 is the maximum)
Nuclear receptor subfamily 1 group I member 2 (Homo sapiens), sequence (O75469 whole entry, looked up, the tested form may be a part): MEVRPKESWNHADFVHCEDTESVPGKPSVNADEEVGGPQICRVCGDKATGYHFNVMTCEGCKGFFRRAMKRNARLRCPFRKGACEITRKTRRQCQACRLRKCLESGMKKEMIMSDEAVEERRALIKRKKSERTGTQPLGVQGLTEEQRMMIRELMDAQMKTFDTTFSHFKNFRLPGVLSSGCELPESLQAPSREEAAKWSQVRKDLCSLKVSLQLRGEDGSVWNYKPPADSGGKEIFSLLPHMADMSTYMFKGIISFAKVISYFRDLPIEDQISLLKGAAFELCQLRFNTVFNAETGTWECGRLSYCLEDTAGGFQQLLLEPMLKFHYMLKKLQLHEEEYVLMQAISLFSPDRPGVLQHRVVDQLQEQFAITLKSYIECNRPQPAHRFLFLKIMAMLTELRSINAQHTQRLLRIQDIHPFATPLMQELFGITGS
How it was run: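 Transient HepG2 transfectants carrying multiplexed reporter transcription units; PXR activity read through a Gal4 chimera. 24 h exposure. RT-PCR/CE fluorescence; upward curve fit referenced to DMSO.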

[14] = molecular target: human Peroxisome Proliferator-activated Receptor alpha (PPARa), PPARA (gene 5465) (UniProt Q07869); test: ATG_PPARa_TRANS: Attagene TRANS-FACTORIAL HepG2 Assay for human Peroxisome Proliferator-activated Receptor alpha (PPARa) (AID 2283001; active = hit-call score of the fitted dose curve at least 0.9, where 1 is the maximum)
human Peroxisome Proliferator-activated Receptor alpha (PPARa), PPARA (gene 5465), sequence (Q07869 whole entry, looked up, the tested form may be a part): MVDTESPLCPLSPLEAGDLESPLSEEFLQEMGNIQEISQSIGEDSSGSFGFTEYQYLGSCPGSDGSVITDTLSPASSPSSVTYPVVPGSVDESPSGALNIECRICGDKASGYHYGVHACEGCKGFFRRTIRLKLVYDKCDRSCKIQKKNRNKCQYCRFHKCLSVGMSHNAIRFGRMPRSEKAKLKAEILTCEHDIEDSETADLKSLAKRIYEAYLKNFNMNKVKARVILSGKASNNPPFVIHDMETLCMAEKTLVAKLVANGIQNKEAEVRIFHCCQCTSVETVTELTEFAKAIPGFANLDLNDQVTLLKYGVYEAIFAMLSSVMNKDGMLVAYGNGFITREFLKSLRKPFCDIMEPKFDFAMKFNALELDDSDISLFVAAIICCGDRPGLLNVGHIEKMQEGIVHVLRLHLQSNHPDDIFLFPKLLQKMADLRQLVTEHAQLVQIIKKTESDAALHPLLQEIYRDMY
How it was run: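 Transient HepG2 transfection, GAL4-UAS reporters, NR-Gal4 chimeras; 24 h compound exposure. Readout: reporter transcripts by RT-PCR, 6-FAM primer extension, HpaI digest, capillary electrophoresis. Positive direction vs DMSO baseline.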

[15] = molecular target: human Peroxisome Proliferator-activated Receptor delta (PPARd), PPARD (gene 5467) (UniProt Q03181); test: ATG_PPARd_TRANS: Attagene TRANS-FACTORIAL HepG2 Assay for human Peroxisome Proliferator-activated Receptor delta (PPARd) (AID 2283002; active = hit-call score of the fitted dose curve at least 0.9, where 1 is the maximum)
human Peroxisome Proliferator-activated Receptor delta (PPARd), PPARD (gene 5467), sequence (Q03181 whole entry, looked up, the tested form may be a part): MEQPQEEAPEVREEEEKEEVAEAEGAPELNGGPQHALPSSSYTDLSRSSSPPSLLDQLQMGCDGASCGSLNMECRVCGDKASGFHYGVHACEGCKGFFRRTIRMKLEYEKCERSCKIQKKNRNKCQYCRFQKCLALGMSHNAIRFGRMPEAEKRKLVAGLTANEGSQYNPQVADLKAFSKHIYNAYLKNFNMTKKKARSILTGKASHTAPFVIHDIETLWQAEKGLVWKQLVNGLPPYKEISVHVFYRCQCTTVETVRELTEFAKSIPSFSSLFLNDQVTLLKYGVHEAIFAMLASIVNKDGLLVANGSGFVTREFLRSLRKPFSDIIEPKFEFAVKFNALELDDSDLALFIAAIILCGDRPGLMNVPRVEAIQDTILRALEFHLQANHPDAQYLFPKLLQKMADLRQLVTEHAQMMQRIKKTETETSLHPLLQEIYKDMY
How it was run: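 Fluorescence from capillary electrophoresis of labelled RT-PCR reporter fragments gives the signal; DMSO sets baseline. Cells: HepG2 transiently carrying GAL4-UAS reporter units plus chimeric nuclear receptor-Gal4 proteins, exposed to chemicals for 24 h.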

[16] = molecular target: human RAR-related Orphan Receptor beta (RORb), RORB (gene 6096) (UniProt Q92753); test: ATG_RORb_TRANS: Attagene TRANS-FACTORIAL HepG2 Assay for human RAR-related Orphan Receptor beta (RORb) (AID 2283010; active = hit-call score of the fitted dose curve at least 0.9, where 1 is the maximum)
human RAR-related Orphan Receptor beta (RORb), RORB (gene 6096), sequence (Q92753 whole entry, looked up, the tested form may be a part): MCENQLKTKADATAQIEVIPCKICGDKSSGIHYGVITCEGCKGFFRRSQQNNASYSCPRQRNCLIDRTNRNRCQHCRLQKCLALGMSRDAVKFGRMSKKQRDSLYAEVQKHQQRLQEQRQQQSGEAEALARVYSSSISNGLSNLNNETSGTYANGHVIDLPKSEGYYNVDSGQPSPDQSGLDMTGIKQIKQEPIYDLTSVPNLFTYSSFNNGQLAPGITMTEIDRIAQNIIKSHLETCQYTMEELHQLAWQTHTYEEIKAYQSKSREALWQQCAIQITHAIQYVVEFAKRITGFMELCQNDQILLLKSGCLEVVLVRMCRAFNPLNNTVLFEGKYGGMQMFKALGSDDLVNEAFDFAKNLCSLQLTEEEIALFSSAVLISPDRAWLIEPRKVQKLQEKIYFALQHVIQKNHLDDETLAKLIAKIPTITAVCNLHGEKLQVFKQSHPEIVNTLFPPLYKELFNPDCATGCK
How it was run: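 HepG2, transient MRTU transfection (GAL4-UAS reporters, exogenous NR-Gal4 chimeras); 24 h compound exposure; total RNA → RT-PCR → 6-FAM primer extension → HpaI digest → CE fluorescence. Positive direction vs DMSO baseline.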

[17] = BSK_4H_Eotaxin3: BioMAP Diversity Plus: 4H Assay for Eotaxin 3 Biomarker Activity (AID 2283000); conditions: primary human endothelial cells (HUVEC); actives raise or lower the signal
How it was run: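 Endothelial primary cells (human umbilical vein) exposed to compound for 24 h. ELISA detection of Eotaxin-3.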

[18] = molecular target: Retinoic acid receptor alpha (Homo sapiens) (UniProt P10276); test: ATG_RARa_TRANS: Attagene TRANS-FACTORIAL HepG2 Assay for human Retinoic Acid Receptor alpha (RARa) (AID 2283005; active = hit-call score of the fitted dose curve at least 0.9, where 1 is the maximum;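 as to AC50: potency for increased reporter signal meaning RARa activation over DMSO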)
Retinoic acid receptor alpha (Homo sapiens), sequence (P10276 whole entry, looked up, the tested form may be a part): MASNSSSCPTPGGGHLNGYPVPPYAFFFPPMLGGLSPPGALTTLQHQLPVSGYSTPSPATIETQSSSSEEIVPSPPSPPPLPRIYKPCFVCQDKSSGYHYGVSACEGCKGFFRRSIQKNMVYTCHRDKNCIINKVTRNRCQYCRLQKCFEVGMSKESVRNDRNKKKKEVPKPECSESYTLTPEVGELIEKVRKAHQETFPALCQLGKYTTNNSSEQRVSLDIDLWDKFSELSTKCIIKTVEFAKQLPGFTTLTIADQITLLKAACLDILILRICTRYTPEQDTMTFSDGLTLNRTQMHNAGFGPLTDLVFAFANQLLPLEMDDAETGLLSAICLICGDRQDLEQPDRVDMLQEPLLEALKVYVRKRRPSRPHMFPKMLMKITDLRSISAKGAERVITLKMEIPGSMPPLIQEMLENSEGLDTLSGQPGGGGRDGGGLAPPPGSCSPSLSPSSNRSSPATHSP
How it was run: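 HepG2 transiently transfected with multiplex GAL4-UAS reporter units including a human RARa–GAL4 chimera; 24 h compound exposure. Reporter mRNA quantified by RT-PCR, 6-FAM labeling and capillary electrophoresis; gain of signal versus DMSO.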

[19] = molecular target: human Retinoic Acid Receptor gamma (RARg), RARG (gene 5916) (UniProt P13631); test: ATG_RARg_TRANS: Attagene TRANS-FACTORIAL HepG2 Assay for human Retinoic Acid Receptor gamma (RARg) (AID 2283009; active = hit-call score of the fitted dose curve at least 0.9, where 1 is the maximum)
human Retinoic Acid Receptor gamma (RARg), RARG (gene 5916), sequence (P13631 whole entry, looked up, the tested form may be a part): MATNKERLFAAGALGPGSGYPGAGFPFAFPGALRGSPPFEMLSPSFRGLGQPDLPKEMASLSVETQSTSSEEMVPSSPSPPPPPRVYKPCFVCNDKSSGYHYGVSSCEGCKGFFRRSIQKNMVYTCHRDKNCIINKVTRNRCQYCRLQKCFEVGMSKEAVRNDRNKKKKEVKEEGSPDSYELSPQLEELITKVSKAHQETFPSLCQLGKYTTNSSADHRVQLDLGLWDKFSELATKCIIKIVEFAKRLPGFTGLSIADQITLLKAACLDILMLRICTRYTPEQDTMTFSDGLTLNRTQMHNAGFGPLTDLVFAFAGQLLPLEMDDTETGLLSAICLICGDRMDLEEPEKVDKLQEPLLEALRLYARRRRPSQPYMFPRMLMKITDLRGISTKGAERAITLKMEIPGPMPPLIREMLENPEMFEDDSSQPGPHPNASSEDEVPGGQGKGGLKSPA
How it was run: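 Readout: reporter transcript levels via RT-PCR, 6-FAM primer-extension labelling, HpaI digestion and capillary electrophoresis. Cells: HepG2 carrying transfected RARg-GAL4 chimera plus UAS reporter set. Dosing 24 h; DMSO negative control.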

Measured: AC50

CC(C)NC(=O)N1CC(=O)N(c2cc(Cl)cc(Cl)c2)C1=O
active: [4] 7.39 µM | [8] 32.8 µM | [12] 23.4 µM | [13] 10.6 µM
not listed: [14] | [15] | [16] | [17] | [18] | [19]
inactive: all other assays above

Cc1ccc(N=CN(C)C=Nc2ccc(C)cc2C)c(C)c1
active: [7] 32 µM | [8] 37.6 µM | [9] 16.4 µM | [10] 30.3 µM | [11] 15.3 µM
inactive: [1] | [2] | [4] | [5] | [6] | [14] | [13]

Nc1cnn(-c2ccccc2)c(=O)c1Cl
active: [12] 22.4 µM
not listed: [13] | [17] | [18] | [19]
inactive: all other assays above

CS(=O)(=O)c1cc(C(F)(F)F)ccc1C(=O)c1cnoc1C1CC1
active: [4] 19.1 µM | [5] 50 µM | [12] 14.2 µM
not listed: [15] | [16]
inactive: all other assays above

CCOP(=S)(OCC)Oc1nc(Cl)n(C(C)C)n1
active: [4] 1.74 µM | [13] 2.39 µM
not listed: [14] | [15] | [17] | [19]
inactive: all other assays above

CN=C=S
active: [4] 13.8 µM | [5] 26.1 µM | [12] 50 µM
not listed: [16] | [17] | [19]
inactive: all other assays above

CC(C)C1(C)N=C(c2ncccc2C(=O)O)NC1=O (stereo not drawn)
not listed: [3] | [13] | [18] | [19]
inactive: all other assays above

COP(=S)(OC)Oc1ccc([N+](=O)[O-])c(C)c1
active: [4] 19.1 µM | [5] 50 µM | [8] 15.6 µM | [11] 25.6 µM | [12] 32.6 µM
not listed: [3] | [18] | [19]
inactive: all other assays above

O=C(O)c1c(Cl)ccc2cc(Cl)cnc12
not listed: [6] | [13] | [15] | [16] | [17] | [18] | [19]
inactive: all other assays above

CC(C)=CC1C(C(=O)OCc2coc(Cc3ccccc3)c2)C1(C)C (stereo not drawn)
active: [4] 13.8 µM | [5] 6.38 µM | [8] 12 µM | [11] 10.3 µM | [12] 13.1 µM
not listed: [6] | [16] | [17]
inactive: all other assays above

N#Cc1c[nH]cc1-c1cccc2c1OC(F)(F)O2
active: [4] 13.2 µM | [5] 13.9 µM | [8] 12.8 µM | [11] 5.61 µM | [12] 19.5 µM
not listed: [15] | [16] | [17] | [18] | [19]
inactive: all other assays above

CC(C)N1C(=O)N(c2ccccc2)CSC1=NC(C)(C)C
active: [7] 22.9 µM | [8] 30.4 µM | [9] 32 µM | [17] 31.2 µM | [11] 16.4 µM
not listed: [14] | [18] | [19]
inactive: all other assays above

Nc1c(Cl)c(Cl)nc(C(=O)O)c1Cl
active: [4] 50 µM
not listed: [13] | [15] | [16] | [17] | [18] | [19]
inactive: all other assays above

Cc1c(COC(=O)[C@@H]2[C@H](/C=C(\Cl)C(F)(F)F)C2(C)C)cccc1-c1ccccc1
active: [11] 12.7 µM
not listed: [14]
inactive: all other assays above

CCOP(=O)(OCC)Oc1nc(Cl)c(Cl)cc1Cl
active: [4] 33.4 µM | [5] 50 µM | [8] 20 µM | [11] 8.46 µM | [12] 30.8 µM
not listed: [14] | [16] | [17] | [18] | [19]
inactive: all other assays above

C=C(C)CN(CC)c1c([N+](=O)[O-])cc(C(F)(F)F)cc1[N+](=O)[O-]
active: [4] 4.69 µM | [18] 30.2 µM | [11] 33.4 µM | [13] 13.6 µM
not listed: [14] | [15] | [16]
inactive: all other assays above
